The whole screen tested about 310,000 compounds, of which about 2,600 (0.84%) were called active.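 Rule for the calls: active = B-score over 3 SD under the library average, and starting fluorescence ratio not unusually high; inactive = the rest.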 The sample as a whole holds a higher share of actives than the screen did.

Data on 66 molecules can be found in PubChem BioAssay AID488975 (Johns Hopkins Ion Channel Center, 2010).

High affinity choline transporter 1 (Homo sapiens), sequence (Q9GZV3 whole entry, looked up): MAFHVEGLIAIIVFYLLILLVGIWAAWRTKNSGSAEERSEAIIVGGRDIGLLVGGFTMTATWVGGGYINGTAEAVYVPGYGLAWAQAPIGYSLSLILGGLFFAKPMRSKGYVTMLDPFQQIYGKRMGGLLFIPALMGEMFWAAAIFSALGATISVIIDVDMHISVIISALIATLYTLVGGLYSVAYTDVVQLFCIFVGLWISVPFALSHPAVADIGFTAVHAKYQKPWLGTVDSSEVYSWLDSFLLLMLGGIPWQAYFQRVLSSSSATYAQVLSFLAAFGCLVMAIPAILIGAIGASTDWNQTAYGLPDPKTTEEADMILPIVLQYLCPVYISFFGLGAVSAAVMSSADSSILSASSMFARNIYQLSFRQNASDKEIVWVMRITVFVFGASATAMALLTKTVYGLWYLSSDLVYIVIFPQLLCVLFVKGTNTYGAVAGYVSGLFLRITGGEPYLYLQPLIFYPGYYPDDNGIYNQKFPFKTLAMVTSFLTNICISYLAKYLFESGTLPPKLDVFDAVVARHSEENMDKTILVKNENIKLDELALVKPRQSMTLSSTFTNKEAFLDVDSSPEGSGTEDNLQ

The assay has as its target High affinity choline transporter 1 (Homo sapiens) (UniProt Q9GZV3). As to the kind of experiment: inhibits the human high affinity choline transporter (AID 488975).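 For B-score: choline stimulus applied at its EC90 after an EC20 pre-addition; B-score computed on integrated fluorescence ratio after choline addition.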 Conditions: CHT-expressing cells, membrane potential dye, choline response, at 10 µM; hits give low values.
As for `COc1cc(/C=N/NC(=O)c2cc(-c3ccccc3C)nc3ccccc23)cc(OC)c1O`, the B-score entry was “inactive”.

For `FC(F)(F)c1cccc(NC(=S)Nc2cccc(Cl)c2)c1`, the B-score was -9.9 (active).

With `C=CCNC(=O)C1CC2c3ccccc3C1c1ccccc12` (stereo unspecified), the B-score result was “inactive”.

`CN(c1cccc(NC(=O)c2ccc(CN3CCc4ccccc4C3)cc2)c1)S(C)(=O)=O`: the B-score entry was “inactive”.

Consider `CCOc1ccc(CC(=O)Nc2ccc(S(=O)(=O)Nc3cc(C)on3)cc2)cc1OCC`, for which the B-score result is “inactive”.

As for `CCOC(=O)c1ccc(NC(=O)c2cccnc2)cc1`, the B-score entry was “inactive”.

Regarding `O=S(=O)(NCCCc1ccccc1)c1ccc(Br)cc1`, the B-score entry was “inactive”.

For `O=[N+]([O-])c1cc(Cl)cc(/C=N/NC(=S)Nc2cc(S(=O)(=O)N3CCOCC3)ccc2Cl)c1O`, the B-score was -11.3 (active).

Regarding `CC(=O)C1C(c2ccc(Cl)cc2)NC(=O)NC1(O)C(F)(F)F` (stereo unspecified), the B-score entry is “inactive”.

On to `CC1CN(C(=O)c2cc(COc3c(F)cccc3F)on2)CCN1C` (stereo unspecified), for which the B-score entry was “inactive”.

As for `S=C(Nc1cccc(Cl)c1)Nc1ccc2cn[nH]c2c1`, the B-score entry was “inactive”.

For `CCCCCN(C(=O)CCC(=O)OCC(=O)NC1CCC(C)CC1)c1c(N)n(CCCC)c(=O)[nH]c1=O` (stereo unspecified), the B-score entry was “inactive”.

As to `CC12CCC(=O)N1C(C(=O)Nc1ccc(F)c(F)c1F)CS2` (stereo unspecified), the B-score entry was “inactive”.

As for `CCCCCCc1ccc(O)cc1O`, the B-score was -6.74 (active).

With `O=C(CN1C(=O)CSc2ncccc21)N1CCOCC1`, the B-score result was “inactive”.

As for `Cc1occc1C(=O)N/N=C/c1ccc(-c2cccc([N+](=O)[O-])c2)o1`, the B-score result was “inactive”.

For `Cc1cc(C)n(-c2ccc(Cl)c(C(=O)O)n2)n1`, the B-score result is “inactive”.

For the molecule `COc1ccc(C(CNC(=O)c2cccc(NS(=O)(=O)c3ccc(C)c(F)c3)c2)N2CCCC2)cc1` (stereo unspecified), the B-score is -5.37 (active).

As to `C/C(=N\NC(=S)NCc1ccccc1)c1ccc(Cl)cc1`, the B-score result is “inactive”.

Take `CCN(CC)CCn1c2c(c(SCC(=O)Nc3ccc(C(C)C)cc3)nc1=O)CCC2`: the B-score entry was “inactive”.

`CCCCC(=O)Nc1cc(C)c2c(=O)oc3ccccc3c2n1`: the B-score result is “inactive”.

In the case of `Cc1[nH]c2ccccc2c1C(=O)CN1CC(C)CC(C)C1` (stereo unspecified), the B-score entry is “inactive”.

For `Cc1cccc(CSc2nnc(Cn3c(=O)sc4ccccc43)n2C)c1`, the B-score result was “inactive”.

Turning to `COc1ccc(N(C)S(=O)(=O)c2ccc3c(c2)CC(C)N3C(=O)C2CC2)c(OC)c1` (stereo unspecified), the B-score result was “inactive”.

`COc1ccc(Cl)cc1CSc1ncn[nH]1`: the B-score entry was “inactive”.

In the case of `CCN(C(=O)CSc1ncnc2c1cnn2-c1ccccc1)C1CCS(=O)(=O)C1` (stereo unspecified), the B-score entry is “inactive”.

Regarding `COc1ccc(/C=C(\C#N)C(=O)NCCCn2ccnc2)cc1`, the B-score result was “inactive”.

Consider `O=[N+]([O-])c1ccccc1Nc1ccc(O)cc1`, for which the B-score was -5.48 (active).

As for `Cc1ccc(S(=O)(=O)NCCC(=O)OCC(=O)N(C)c2ccccc2)cc1`, the B-score entry was “inactive”.

Regarding `O=C(Cc1c[nH]c2ccccc12)OCCOC(=O)Cc1c[nH]c2ccccc12`, the B-score result is “inactive”.

As to `O=C(CCCn1c(SCC(=O)c2ccccc2)nc2ccccc2c1=O)NCC1CCCO1` (stereo unspecified), the B-score result was “inactive”.

Take `COc1ccc(NS(=O)(=O)c2ccc(C)c(C(=O)N(C)Cc3ccc(OC)cc3OC)c2)cc1`: the B-score result is “inactive”.

Regarding `O=C(COc1ccc(Cl)cc1)N1CCN(c2cccc(C(F)(F)F)c2)CC1`, the B-score entry is “inactive”.

For the molecule `CCC(C)Sc1nnc(-c2c[nH]c3ccccc23)n1CCOC` (stereo unspecified), the B-score entry was “inactive”.

For `CCc1nc(C)cn1S(=O)(=O)c1cc([N+](=O)[O-])ccc1Cl`, the B-score was -5.38 (active).

In the case of `CCOC(=O)C1(CCOC)CCN(Cc2cc3ccccc3s2)CC1`, the B-score result was “inactive”.

For `CC(Sc1nn(-c2ccc(Cl)cc2)c(=S)s1)C(=O)NCC1CCCO1` (stereo unspecified), the B-score result is “inactive”.

Turning to `O=C(Nc1ncccc1O)c1ccc(S(=O)(=O)N2CCCC2)cc1`, the B-score entry is “inactive”.

On to `CCc1ccc(Nc2n[n+](-c3ccccc3)c(-c3cccc(Cl)c3Cl)s2)cc1`, for which the B-score result was “inactive”.

Take `CCN1C(=O)[C@H]2[C@@H](c3ccc(SC4CCCCC4)c(OC)c3)N[C@@](Cc3ccccc3)(C(=O)OC)[C@H]2C1=O`: the B-score entry was “inactive”.

Regarding `O=C(NCCN1CCOCC1)c1ccc(/C=C2\Sc3ccccc3N(Cc3ccc(F)cc3)C2=O)cc1`, the B-score entry was “inactive”.

`O=C(NNC(=O)c1cc(-c2ccccc2Cl)nc2ccccc12)c1csc(N2CCOCC2)n1`: the B-score result is “inactive”.

`Cc1cc(/C=C2/NC(=O)NC2=O)c(C)n1-c1cccnc1`: the B-score entry is “inactive”.

As for `O=C(Oc1ccc(-c2nnco2)cc1)c1ccc(F)c(S(=O)(=O)N2CCOCC2)c1`, the B-score result was “inactive”.

As to `CC(C)(C)NC(=O)NC(=O)CN1CCC(Cc2ccccc2)CC1`, the B-score is -7.19 (active).

For `O=C(NCCCn1ccnc1)C(=O)c1cn(CC(=O)N2CCCCCC2)c2ccccc12`, the B-score was -6.23 (active).

For the molecule `Cn1c(=N)n(CC(O)c2cccs2)c2ccccc21` (stereo unspecified), the B-score entry was “inactive”.

Take `Nc1c(C(=O)Nc2ccc3c(c2)OCCO3)nnn1Cc1ccccc1`: the B-score entry was “inactive”.

`O=C(c1cc(-c2ccco2)nc2ccccc12)N(Cc1nnc(-c2ccc(Cl)cc2)o1)C1CC1`: the B-score entry was “inactive”.

With `CC(NC(=O)c1ccc(N2CCNCC2)c([N+](=O)[O-])c1)C12CC3CC(CC(C3)C1)C2` (stereo unspecified), the B-score was -5.65 (active).

`Cc1cc(C(=O)OCC(=O)NCc2ccco2)c(C)n1-c1ccccc1`: the B-score was -10 (active).

Consider `O=c1c(Cl)c(NC2CC2)cnn1-c1ccccc1`, for which the B-score entry is “inactive”.

As for `O=C(c1ccc(F)c(S(=O)(=O)N2CCOCC2)c1)N(CCc1ccccc1)Cc1ccccc1`, the B-score result is “inactive”.

As for `CCOC(=O)N1CCN(C(=O)c2ccc(S(=O)(=O)Nc3cccc(C(F)(F)F)c3)cc2)CC1`, the B-score entry was “inactive”.

Turning to `CCC(C)NC(=O)Cn1nc(C(F)(F)F)c2c1CCC2` (stereo unspecified), the B-score entry was “inactive”.

In the case of `O=C(NCc1ccc(Cl)cc1)C(=O)NCC1CCCN1S(=O)(=O)c1cccs1` (stereo unspecified), the B-score result was “inactive”.

Consider `CCOC(=O)N1CCN(C(=O)C2CCN(c3ncnc4c3sc3cccc(F)c34)CC2)CC1`, for which the B-score was -5.37 (active).

For `C=CCOc1ccc(/C=C/C(=O)OCC(=O)NC(C)c2ccc(F)cc2)cc1` (stereo unspecified), the B-score result is “inactive”.

Take `CCN(CC)CCn1c2c(c(SCC(=O)Nc3nc4ccccc4s3)nc1=O)CCCC2`: the B-score result was “inactive”.

Turning to `CCNC(=O)CC1C(=O)N(c2ccc(F)cc2)C(=O)N1CCc1sccc1C` (stereo unspecified), the B-score is -5.75 (active).

Turning to `COc1ccc(C(=O)Nc2ccc(S(=O)(=O)Nc3onc(C)c3C)cc2)cc1OC`, the B-score result was “inactive”.

As for `COc1ccc(NC(=O)c2ccccc2[N+](=O)[O-])cc1OC`, the B-score result is “inactive”.

For `Cc1oc2c(F)c(F)c(F)c(F)c2c1S(=O)(=O)Nc1cccc(C(F)(F)F)c1`, the B-score was -5.14 (active).

For `COc1ccc(-n2nnnc2SCC(=O)c2ccc(OC)c(OC)c2)cc1`, the B-score entry was “inactive”.

With `O=C(CN1CCN(c2ccc(O)cc2)CC1)Nc1cc(S(=O)(=O)N2CCOCC2)ccc1Cl`, the B-score result is “inactive”.

Turning to `CC(C)Oc1ccc(S(=O)(=O)N2CCOCC2)cc1NC(=O)C1CSC2(C)CCC(=O)N12` (stereo unspecified), the B-score result was “inactive”.
